Structures are written as SMILES. Compounds without any hit were thinned out: in the full panel of roughly 79,000, 15% have a hit. Values without a mark were called inactive. The source made the active and inactive calls. No stated cut-off is given here; in the data, active means growth inhibition above about 70%; inactive means the rest.

A short description of this assay: NCI Yeast Anticancer Drug Screen. Data for the bub3 strain (AID 167). To be noted: S. cerevisiae bub3 mutant strain, stronger effect = higher value. On the procedure: Growth inhibition of yeast strains with defined genetic alterations is measured as a screen for potential anti-cancer activity. Selected strains with alterations in DNA damage repair or cell cycle control were exposed to compounds and growth inhibition was measured relative to vehicle treated controls. The strain used in this assay is bub3

Where [1] appears, read: at 5.0 µM (retest, dose inferred, filed as 0.5).
[2] abbreviates: at 50.0 µM (retest, dose inferred, filed as 5.0).

In the case of `COC1=C2C[C@@H](C)C[C@@H](OC)[C@@H](O)[C@H](C)/C=C(\C)[C@@H](OC(N)=O)[C@H](OC)/C=C\C=C(/C)C(=O)NC(=CC1=O)C2=O`, the growth inhibition under setting [1] was 84% (active), the growth inhibition under setting [2] was 88% (active) and the growth inhibition (at 50.0 µM) was 89.7% (active).

Take `COC1/C=C\C=C(/C)C(=O)Nc2cc3nc4cc(Br)ccc4oc-3c(c2=O)CC(C)CC(OC)C(O)C(C)/C=C(\C)C1OC(N)=O` (configuration not stated): the growth inhibition is 79% (active) under setting [1], 96% (active) under setting [2] and 91.8% (active) (at 50.0 µM).

With `Clc1ccc(C(CCc2ccc(Br)cc2)Cn2ccnc2)c(Cl)c1` (configuration not stated), the growth inhibition was 91% (active) under setting [1], 99% (active) under setting [2] and 99.2% (active) (at 50.0 µM).

Regarding `O=C(O)/C(Cl)=C(\Cl)C(=O)Nc1c(Cl)cccc1Cl`, the growth inhibition reads like this: under setting [1], 3%; under setting [2], 2%; (at 50.0 µM) 29.2%.

`CN(C)CCCN1c2ccc3ccccc3c2Sc2cccc(Cl)c21`: the growth inhibition under setting [1] is 17%, the growth inhibition under setting [2] is 99% (active) and the growth inhibition (at 50.0 µM) was 8.95%.

Regarding `COc1ccc(SC2=C(N(C)C(C)=O)C(=O)c3ccccc3C2=O)cc1`, the growth inhibition is, setting by setting: under setting [1], 99% (active); under setting [2], 99% (active); (at 50.0 µM) 99.6% (active).

With `Cc1ccc(C(=O)CCCN2CCOCC2)c(C)c1`, the growth inhibition reads like this: under setting [1], 30%; under setting [2], 69%; (at 50.0 µM) 73.8% (active).

`Cc1ccc(S(=O)(=O)N/N=c2\c(C)c(C3=NS(=O)(=O)c4cc(S(N)(=O)=O)c(Cl)cc4N3)oc3c(Cl)cc(Cl)cc23)cc1`: the growth inhibition reads like this: under setting [1], 33%; under setting [2], 73% (active); (at 50.0 µM) 60.5%.

Take `O=S(=O)(OI(OI(OS(=O)(=O)C(F)(F)F)c1ccccc1)c1ccccc1)C(F)(F)F`: the growth inhibition reads like this: under setting [1], 65%; under setting [2], 98% (active); (at 50.0 µM) 91% (active).

As to `CCCOCCC#N`, the growth inhibition reads like this: under setting [1], 7%; under setting [2], 13%; (at 50.0 µM) -1.65%.

Consider `[N-]=[N+]=Nc1ccnc2ccc(C3CCCCC3)cc12`, for which the growth inhibition under setting [1] is -4%, the growth inhibition under setting [2] was 99% (active) and the growth inhibition (at 50.0 µM) was 67.3%.

In the case of `CCOc1cc2c(cc1O)CC[C@@H]1[C@@H]2CC[C@]2(C)[C@@H](O)CC[C@@H]12`, the growth inhibition by setting is: under setting [1], 25%; under setting [2], 39%; (at 50.0 µM) 44.2%.

With `C=CCOC(=O)SC(=S)OCN(C)C`, the growth inhibition was -1% under setting [1], 98% (active) under setting [2] and 99.3% (active) (at 50.0 µM).

For the molecule `C=C1CC(O)C2C(C[Se]c3ccccc3)C(=O)O[C@@H]2C2C(=C)[C@@H](O)CC12` (some centres not stated), the growth inhibition is -9% under setting [1], 11% under setting [2] and 30.2% (at 50.0 µM).

(Values after PubChem BioAssay (NCI).)
